# Experimental data: PubChem BioAssay AID540345 (The Scripps Research Institute Molecular Screening Center, 2011)
# Unmarked numbers belong to inactive results. The rule behind the calls is not given here.
# Tested on: Phorbol Ester
# Experiment: selectivity profile over receptors, transporters, CYPs – biochemical, Ricerca HitProfilingScreen, CYP450, set 2, selectivity assay for GPR7 antagonist project, profiling panel (AID 540345)
# Conditions: Ricerca radioligand binding/CYP panel, at 10 µM, stronger effect = higher value
smiles,measurement,value
COc1ccc(Oc2c(Cl)cnn(C3c4ccccc4-c4ccccc43)c2=O)cc1,inhibition,0%
